Binding signal data for 40 sequences are collected here from PMC11006913.

The target in this assay is PITX2 (Homo sapiens, UniProt Q99697 72-157). Description: PBM; 200 nM protein, PBS. As to conditions: dsDNA, one strand shown.
For the sequence AGCGTGGG, the binding signal is 8.14 upbm affinity estimate (log intensity, higher = more binding, comparable within an allelic series).

Consider GCGTACCC, for which the binding signal was 8.02 upbm affinity estimate (log intensity, higher = more binding, comparable within an allelic series).

For AGCACGCC, the binding signal was 8.07 upbm affinity estimate (log intensity, higher = more binding, comparable within an allelic series).

As for GAGTGCGC, the binding signal is 7.98 upbm affinity estimate (log intensity, higher = more binding, comparable within an allelic series).

On to ACAGGGTG, for which the binding signal was 7.94 upbm affinity estimate (log intensity, higher = more binding, comparable within an allelic series).

As for GGAGGAAC, the binding signal is 8.06 upbm affinity estimate (log intensity, higher = more binding, comparable within an allelic series).

For ACTCGACC, the binding signal was 7.76 upbm affinity estimate (log intensity, higher = more binding, comparable within an allelic series).

Turning to GATGATAA, the binding signal is 9.84 upbm affinity estimate (log intensity, higher = more binding, comparable within an allelic series).

Consider AAGCTGAA, for which the binding signal was 9.66 upbm affinity estimate (log intensity, higher = more binding, comparable within an allelic series).

With GGATACTA, the binding signal was 9.25 upbm affinity estimate (log intensity, higher = more binding, comparable within an allelic series).

In the case of CGAGCGTC, the binding signal is 7.93 upbm affinity estimate (log intensity, higher = more binding, comparable within an allelic series).

For GGAGAGAC, the binding signal is 8.03 upbm affinity estimate (log intensity, higher = more binding, comparable within an allelic series).

As to ATGAGCCC, the binding signal is 9.64 upbm affinity estimate (log intensity, higher = more binding, comparable within an allelic series).

Take GCGCTGCA: the binding signal was 8.03 upbm affinity estimate (log intensity, higher = more binding, comparable within an allelic series).

With CGACGTCA, the binding signal is 8.05 upbm affinity estimate (log intensity, higher = more binding, comparable within an allelic series).

In the case of CAGACACG, the binding signal is 7.83 upbm affinity estimate (log intensity, higher = more binding, comparable within an allelic series).

Take CCTTCCAC: the binding signal was 8.11 upbm affinity estimate (log intensity, higher = more binding, comparable within an allelic series).

For ACGTCTCC, the binding signal is 7.95 upbm affinity estimate (log intensity, higher = more binding, comparable within an allelic series).

On to TAAGCTTA, for which the binding signal is 12.3 upbm affinity estimate (log intensity, higher = more binding, comparable within an allelic series).

For the sequence AATCCAAT, the binding signal is 10.9 upbm affinity estimate (log intensity, higher = more binding, comparable within an allelic series).

Turning to GACGGTGA, the binding signal is 8.15 upbm affinity estimate (log intensity, higher = more binding, comparable within an allelic series).

Take CTGGCCGC: the binding signal is 8.13 upbm affinity estimate (log intensity, higher = more binding, comparable within an allelic series).

With CTGTCGAC, the binding signal is 7.99 upbm affinity estimate (log intensity, higher = more binding, comparable within an allelic series).

In the case of ACGTTCTG, the binding signal is 8.19 upbm affinity estimate (log intensity, higher = more binding, comparable within an allelic series).

Turning to ATACCTTA, the binding signal was 9.97 upbm affinity estimate (log intensity, higher = more binding, comparable within an allelic series).

Regarding GCATGCAC, the binding signal is 7.85 upbm affinity estimate (log intensity, higher = more binding, comparable within an allelic series).

In the case of TGGTCGAA, the binding signal is 7.84 upbm affinity estimate (log intensity, higher = more binding, comparable within an allelic series).

Take GAATATTA: the binding signal was 9.35 upbm affinity estimate (log intensity, higher = more binding, comparable within an allelic series).

For CAACGGGC, the binding signal is 7.95 upbm affinity estimate (log intensity, higher = more binding, comparable within an allelic series).

ACCGTTGC: the binding signal was 8.17 upbm affinity estimate (log intensity, higher = more binding, comparable within an allelic series).

For the sequence ATCTAATG, the binding signal was 9.77 upbm affinity estimate (log intensity, higher = more binding, comparable within an allelic series).

Take CTGAGATA: the binding signal was 9.22 upbm affinity estimate (log intensity, higher = more binding, comparable within an allelic series).

With ACGCCGAG, the binding signal is 8 upbm affinity estimate (log intensity, higher = more binding, comparable within an allelic series).

Take ACACCAGC: the binding signal is 8.12 upbm affinity estimate (log intensity, higher = more binding, comparable within an allelic series).

Regarding AGATCCGG, the binding signal was 9.62 upbm affinity estimate (log intensity, higher = more binding, comparable within an allelic series).

As to AGAGCTCA, the binding signal was 9.42 upbm affinity estimate (log intensity, higher = more binding, comparable within an allelic series).

On to CCAAATCG, for which the binding signal is 9.39 upbm affinity estimate (log intensity, higher = more binding, comparable within an allelic series).

Take GCACGCCA: the binding signal is 7.9 upbm affinity estimate (log intensity, higher = more binding, comparable within an allelic series).

On to ATATAAAG, for which the binding signal was 9.37 upbm affinity estimate (log intensity, higher = more binding, comparable within an allelic series).

For the sequence AAATCTCC, the binding signal is 10.8 upbm affinity estimate (log intensity, higher = more binding, comparable within an allelic series).
